Compound activity from PubChem BioAssay.
SMARCA2 activ – activators of SMARCA2 function; activation, % at 9.1 µM; 370,000 compounds, 1% hits; AID 652017; MG213 cells, MMTV-luciferase reporter, dexamethasone, overnight; in the data active means activation above about 7.8%;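 further: 0% = vehicle wells and 100% = reference activator wells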
hgDAF12 agonist – agonists of H. glycines DAF-12 nuclear receptor; 370,000 compounds, 1.8% hits; activation, % at 6.8 µM; HEK293 GAL4-hgDAF12 UAS-luciferase reporter, agonist luminescence; normalized to butyrate control;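 active means activation above a cutoff set at the mean of all screened compounds plus 3 SD, cut at about 10% in these data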;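 further: 0% = DMSO wells and 100% = sodium butyrate wells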
DAX1 inh-1 – inhibitors of DAX1 repression of SF-1 activated StAR promoter; inhibition, % at 6.8 µM; AID 652010; 370,000 compounds, 1.1% hits; HEK293T StAR-luciferase reporter, SF-1/DAX-1 repression relief;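 active means inhibition above the mean over all tested compounds plus 3 SD, cut at about 3.6% in these data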;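 further: 0% = DAX-1 cells with DMSO and 100% = cells lacking DAX-1 with DMSO; higher inhibition means more luminescence from relief of DAX-1 repression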
ssDAF-12 act – activates DAF-12 receptor from parasite S. stercoralis; HEK293 ssDAF-12/GRIP1 lit1-tk-luc reporter, luminescence; % of 3 µM dafachronic acid response; activation, % at 6.8 µM; 370,000 compounds, 1% hits; AID 652126;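 active means activation above the mean over all tested compounds plus 3 SD, cut at about 0.9% in these data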;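 further: 0% = DMSO-only wells and 100% = 3 µM delta7-dafachronic acid wells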
DAX1 inh-2 – inhibitors of human orphan nuclear receptor DAX1 (NR0B1); 340,000 compounds, 0.99% hits; inhibition, % at 6.75 µM; HEK293 Gal4-DAX1 luciferase reporter, luminescence;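 active means inhibition above the mean over all tested compounds plus 3 SD, cut at about 4.2% in these data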;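 further: 0% = DAX1-transfected cells with DMSO and 100% = empty-vector control cells with DMSO; inhibition shows as a rise in luminescence from relieved DAX1 repression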
Target sequence (P51843 207-470 limits assumed): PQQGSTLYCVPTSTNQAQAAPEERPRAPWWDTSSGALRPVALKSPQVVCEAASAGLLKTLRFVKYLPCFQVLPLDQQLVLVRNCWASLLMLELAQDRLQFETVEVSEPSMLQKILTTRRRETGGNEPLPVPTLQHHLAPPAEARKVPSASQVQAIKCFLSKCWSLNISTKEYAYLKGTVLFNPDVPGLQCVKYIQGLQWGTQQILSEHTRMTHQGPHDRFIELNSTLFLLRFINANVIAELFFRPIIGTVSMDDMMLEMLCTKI
hcDAF12 agonist – activates DAF-12 receptor from parasite H. contortus; HEK293 hcDAF-12 lit1-tk-luc reporter, luminescence; 0% DMSO, 100% Δ7-dafachronic acid; activation, % at 6.8 µM; 370,000 compounds, 1.4% hits; AID 652067;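 active means activation above the mean of all tested compounds plus 3 SD, cut at about 5.5% in these data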;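 further: 100% = response to 3 µM Δ7-dafachronic acid high control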
* = called active by the depositor; . = no result shown. Shown are actives, neighbours in structure and some others; about 4.8% of the full set was active somewhere.

SMILES	SMARCA2 activ	hgDAF12 agonist	DAX1 inh-1	ssDAF-12 act	DAX1 inh-2	hcDAF12 agonist
CN(C)C=Nc1nc2c(Br)ccc(Br)c2cc1C(=O)NCC(C)(C)C	-2	-3	-1	0	.	0
FC(F)(F)c1ccccc1Cc1c(-c2ccc(Cl)cc2)nc2c3ccccc3ccn12	-1	1	1	1.8*	.	5
Cc1ccc(S(=O)(=O)N2O[C@@H](c3ccccc3)C[C@H]2CON2C(C)(C)CCCC2(C)C)cc1	.	0	.	-1	.	-1
Nc1ccc(Cl)c[n+]1Cc1cccc2cccnc12	-1	-2	-1	0	-1	5.8*
CC(=O)NC1(c2ccccc2)CCN(c2cc(C)nc(-c3ccccc3)n2)CC1	0	-4	-1	7.3*	-4	-3
COC(=O)Cn1cnc2c(NC(=O)c3ccccc3)ncnc21	4	0	0	0	.	1
CC(=O)Nc1ccc(-c2csc(Nc3ncccn3)n2)cc1	0	4	1	-1	3	4
CCCCNc1ccc2c(c1)OC[C@H](Cc1ccccc1)NS2(=O)=O	-3	1	1	-2	.	-1
O=C(CNC(=O)N1CC(=O)Nc2ccccc21)Nc1ccccc1F	3	4	0	1.0*	0	3
Cc1c(C(=O)O)oc2c(F)cccc12	3	-4	0	-1	.	-3
CCOC(=O)N1CCN(C(=O)C[C@H]2C[C@@]3(C(=O)OC)C(=C[C@H](COCc4ccccc4)O[C@@H]3C)N(Cc3ccc(Cl)cc3Cl)C2=O)CC1	-4	-2	0	-2	.	-4
COc1ccc(CCNC(=O)Nc2ccc3c(c2)[C@]2(CC(=O)N(CC(C)C)C2c2ccccc2)C(=O)N3C)cc1OC (stereo partly specified)	-4	-2	0	-1	.	-3
COc1cc(C(=O)NNC(=O)C2CC=CCC2C(=O)O)cc(OC)c1OC (stereo unspecified)	0	-4	1	1.9*	0	0
CCCCCCC(=O)NC1CCCCN(Cc2ccccc2C)C1=O (stereo unspecified)	-1	2	0	0	.	1
O=C(CCCCC(=O)Nc1ccccc1Cl)Nc1ccccc1Cl	-2	3	0	-1	0	0
Clc1ccccc1Cn1c(/C=C/c2ccco2)nc2ccccc21	0	-3	0	-2	0	-1
Nc1[nH]c(N=NC(=O)c2ccccc2O)c2ccccc12	1	12*	3	-1	2	2
CCCCCCCC(=O)N[C@H]1CC[C@@]23CCCN2C(=O)CCC[C@H]3[C@H]1C	.	-1	.	-2	.	0
Nc1c(-c2ccc(Cl)cc2)nnn1-c1ccccc1	3	11*	2	-1	3	2
COc1cccc(OCc2cc(C(=O)N3CCNC(=O)C3Cc3ccccc3)no2)c1 (stereo unspecified)	2	6	4.2*	-1	1	-1
COc1cccc(NC(=O)Nc2ccc(CC(=O)O)cc2)c1	-2	-5	0	-1	0	-1
CNS(=O)(=O)c1ccc2nc(NC(=O)c3ccc(N4C(=O)CCC4=O)cc3)sc2c1	2	-2	-1	-2	1	-2
CN1Cc2nnn(Cc3ccccc3)c2-c2cc(N3CCCC3)ccc2S1(=O)=O	-3	-2	0	-1	.	-1
Cc1cc2nc(C(C)(C)C)c(Cc3ccsc3)n2c(C)c1Br	-5	1	4.1*	0	.	3
COc1ccc(C2CC(c3ccc(Cl)cc3Cl)n3nc(N)nc3N2)cc1 (stereo unspecified)	1	-1	0	-1	5.2*	-2
SMILES	SMARCA2 activ	hgDAF12 agonist	DAX1 inh-1	ssDAF-12 act	DAX1 inh-2	hcDAF12 agonist
CS(=O)(=O)c1ccc(Cl)c(NC(=O)Cc2c(F)cccc2Cl)c1	-3	-2	0	0	-1	5.6*
C/C(=N\NC(=O)c1ccccc1)c1ccc2c(c1)OCO2	5	4	3	-1	5.2*	3
Cc1ccc(NC(=O)Nc2ccccc2CC[N+](=O)[O-])cc1	2	6	0	0	.	5.8*
Cc1cccc(C)c1NC(=O)CN(c1c(C)cccc1C)S(C)(=O)=O	2	2	0	0	5.0*	2
COC(=O)c1ccc(COc2ccccc2/C=N/Nc2cccc(C(=O)O)c2)cc1	1	3	2	-1	-1	-1
Cc1ccc(C(=O)C2CCN(CC(=O)N3CCCC3)CC2)cc1	-5	1	-1	-1	.	-2
CN(CCCOC(=O)c1cc2ccccc2o1)C1CN(Cc2cn(Cc3ccccc3Cl)nn2)S(=O)(=O)C1 (stereo unspecified)	0	4	3	-1	.	0
